Screen size: about 5,500 compounds; about 2,000 (36%) were called active. About 18% were inconclusive and are not listed. Cut-off read from the data, not from the text of the source: active = normalized growth mostly below about 0.91 (no sharp cut-off); inconclusive = no clear call, values can overlap the other calls; inactive = mostly above about 0.92. The list shows a part of the results.
Test: chemical genetic growth profiling, strain panel (AID 1159580);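 note: tested at 20 µM; growth read once vehicle control cultures reached saturation at 30 °C; 1 = growth at the plate median or of vehicle wells; lower values mean less growth of the strain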
Conditions: growth OD

Measured: normalized growth

CCCCOc1ccc(C(=O)CCN2CCCCC2)cc1
inactive: S. cerevisiae deletion strains, locus YKL009W, strain mrt4, active compounds read low 0.902 | S. cerevisiae deletion strains, locus YKL068W, active compounds read low 0.994 | S. cerevisiae deletion strains, locus YKL085W, strain MDH1 (second series), active compounds read low 0.973 | S. cerevisiae deletion strains, locus YKL085W, strain MDH1, active compounds read low 0.973 | S. cerevisiae deletion strains, locus YKL160W, strain elf1, active compounds read low 0.918 | S. cerevisiae deletion strains, locus YKR026C, strain gcn3, active compounds read low 0.996 | S. cerevisiae deletion strains, locus YKR091W, strain srl3, active compounds read low 0.999 | S. cerevisiae deletion strains, locus YLL026W, active compounds read low 0.948 | S. cerevisiae deletion strains, locus YLL041C, strain sdh2, active compounds read low 0.981 | S. cerevisiae deletion strains, locus YLR113W, strain HOG1, active compounds read low 1.03 | S. cerevisiae deletion strains, locus YLR221C, strain rsa3, active compounds read low 0.952 | S. cerevisiae deletion strains, locus YLR258W, strain gsy2, active compounds read low 0.95 | S. cerevisiae deletion strains, locus YLR342W, strain FKS1, active compounds read low 0.985 | S. cerevisiae deletion strains, locus YLR357W, strain rsc2, active compounds read low 1.03 | S. cerevisiae deletion strains, locus YLR384C, strain iki3, active compounds read low 0.976 | S. cerevisiae deletion strains, locus YML120C, strain ndi1, active compounds read low 0.973 | S. cerevisiae deletion strains, locus YMR125W, strain sto1, active compounds read low 0.927 | S. cerevisiae deletion strains, locus YMR129W, active compounds read low 0.99 | S. cerevisiae deletion strains, locus YMR231W, strain pep5, active compounds read low 0.972 | S. cerevisiae deletion strains, locus YMR263W, strain SAP30, active compounds read low 0.916 | S. cerevisiae deletion strains, locus YMR307W, strain GAS1, active compounds read low 0.727 | S. cerevisiae deletion strains, locus YNL209W, strain ssb2, active compounds read low 0.981 | S. cerevisiae deletion strains, locus YNL250W, strain rad50, active compounds read low 0.986 | S. cerevisiae deletion strains, locus YNL271C, strain bni1, active compounds read low 0.94 | S. cerevisiae deletion strains, locus YNL298W, strain CLA4, active compounds read low 0.96 | S. cerevisiae deletion strains, locus YNL322C, strain KRE1 (second series), active compounds read low 1.03 | S. cerevisiae deletion strains, locus YOL012C, strain htz1 0.354 | S. cerevisiae deletion strains, locus YOL147C, strain pex11, active compounds read low 0.965 | S. cerevisiae deletion strains, locus YOR070C, strain gyp1, active compounds read low 0.938 | S. cerevisiae deletion strains, locus YOR080W, strain dia2, active compounds read low 0.975 | S. cerevisiae deletion strains, locus YOR083W, strain WHI5, active compounds read low 0.952 | S. cerevisiae deletion strains, locus YOR106W, strain vam3, active compounds read low 0.97 | S. cerevisiae deletion strains, locus YOR144C, strain elg1, active compounds read low 0.994 | S. cerevisiae deletion strains, locus YOR231W, strain MKK1, active compounds read low 1.03 | S. cerevisiae deletion strains, locus YOR265W, strain rbl2, active compounds read low 0.968 | S. cerevisiae deletion strains, locus YOR290C, strain snf2, active compounds read low 0.882 | S. cerevisiae deletion strains, locus YPL106C, strain sse1, active compounds read low 1.1 | S. cerevisiae deletion strains, locus YPL240C, strain hsp82, active compounds read low 1 | S. cerevisiae deletion strains, locus YPL256C, strain CLN2, active compounds read low 1.01 | S. cerevisiae deletion strains, locus YPR141C, strain kar3, active compounds read low 0.981
active: S. cerevisiae deletion strains, locus YJR066W, strain TOR1, active compounds read low 0.67 | S. cerevisiae deletion strains, locus YJR075W, strain HOC1, active compounds read low 0.66 | S. cerevisiae deletion strains, locus YKR001C, strain vps1, active compounds read low 0.559 | S. cerevisiae deletion strains, locus YLL001W, strain dnm1, active compounds read low 0.428 | S. cerevisiae deletion strains, locus YLR027C, strain aat2, active compounds read low 0.888 | S. cerevisiae deletion strains, locus YLR039C, strain RIC1, active compounds read low 0.426 | S. cerevisiae deletion strains, locus YLR058C, strain SHM2, active compounds read low 0.85 | S. cerevisiae deletion strains, locus YLR102C, strain apc9, active compounds read low 0.0845 | S. cerevisiae deletion strains, locus YLR262C, strain YPT6 (second series), active compounds read low 0.662 | S. cerevisiae deletion strains, locus YLR262C, strain YPT6, active compounds read low 0.523 | S. cerevisiae deletion strains, locus YLR268W, strain sec22, active compounds read low 0.244 | S. cerevisiae deletion strains, locus YLR320W, strain mms22, active compounds read low 0.565 | S. cerevisiae deletion strains, locus YLR330W, strain CHS5, active compounds read low 0.0853 | S. cerevisiae deletion strains, locus YLR342W, strain FKS1 (second series), active compounds read low 0.432 | S. cerevisiae deletion strains, locus YLR370C, strain arc18, active compounds read low 0.85 | S. cerevisiae deletion strains, locus YLR371W, strain rom2, active compounds read low 0.0987 | S. cerevisiae deletion strains, locus YLR418C, strain cdc73, active compounds read low 0.267 | S. cerevisiae deletion strains, locus YML016C, strain PPZ1, active compounds read low 0.17 | S. cerevisiae deletion strains, locus YML032C, strain rad52, active compounds read low 0.748 | S. cerevisiae deletion strains, locus YML124C, strain tub3, active compounds read low 0.552 | S. cerevisiae deletion strains, locus YMR058W, strain fet3, active compounds read low 0.731 | S. cerevisiae deletion strains, locus YMR078C, strain ctf18, active compounds read low 0.138 | S. cerevisiae deletion strains, locus YMR205C, strain PFK2, active compounds read low 0.875 | S. cerevisiae deletion strains, locus YMR223W, strain ubp8, active compounds read low 0.16 | S. cerevisiae deletion strains, locus YNL067W, strain RPL9B, active compounds read low 0.589 | S. cerevisiae deletion strains, locus YNL071W, strain lat1, active compounds read low 0.567 | S. cerevisiae deletion strains, locus YNL153C, strain GIM3, active compounds read low 0.839 | S. cerevisiae deletion strains, locus YNL183C, strain NPR1, active compounds read low 0.435 | S. cerevisiae deletion strains, locus YNL233W, strain BNI4, active compounds read low 0.167 | S. cerevisiae deletion strains, locus YNL248C, strain rpa49, active compounds read low 0.645 | S. cerevisiae deletion strains, locus YNL307C, strain MCK1, active compounds read low 0.0713 | S. cerevisiae deletion strains, locus YNR049C, strain mso1, active compounds read low 0.693 | S. cerevisiae deletion strains, locus YNR052C, strain pop2, active compounds read low 0.864 | S. cerevisiae deletion strains, locus YOL006C, strain TOP1, active compounds read low 0.248 | S. cerevisiae deletion strains, locus YOR001W, strain rrp6, active compounds read low 0.833 | S. cerevisiae deletion strains, locus YOR061W, strain CKA2, active compounds read low 0.691 | S. cerevisiae deletion strains, locus YOR069W, strain VPS5, active compounds read low 0.558 | S. cerevisiae deletion strains, locus YOR136W, strain idh2, active compounds read low 0.0967 | S. cerevisiae deletion strains, locus YOR184W, strain ser1, active compounds read low 0.161 | S. cerevisiae deletion strains, locus YOR270C, strain vph1, active compounds read low 0.275 | S. cerevisiae deletion strains, locus YOR316C, strain cot1, active compounds read low 0.0893 | S. cerevisiae deletion strains, locus YPL051W, strain arl3, active compounds read low 0.894 | S. cerevisiae deletion strains, locus YPL055C, strain LGE1, active compounds read low 0.683 | S. cerevisiae deletion strains, locus YPL078C, strain atp4, active compounds read low 0.507 | S. cerevisiae deletion strains, locus YPL241C, strain CIN2, active compounds read low 0.882 | S. cerevisiae deletion strains, locus YPR119W, strain clb2, active compounds read low 0.0832 | S. cerevisiae deletion strains, locus YPR163C, strain tif3, active compounds read low 0.23 | S. cerevisiae deletion strains, locus YPR167C, strain met16, active compounds read low 0.206 | S. cerevisiae deletion strains, strain wtn01, active compounds read low 0.372 | S. cerevisiae strains, strain wild type, active compounds read low 0.647

Reference: PubChem BioAssay AID1159580 (chemical genetic matrix, 2015)
